Data published in PubChem BioAssay (EPA / NIEHS).
Records with an inconclusive call do not appear. Calls of active or inactive are those of the source. How the source made its calls, unless noted: active means hit-call score of the fitted dose curve at least 0.9, where 1 is the maximum; inactive means score below 0.9.

Tests used:
[1] = ACEA_ER_80hr: ACEA Biosciences xCELLigence Real-Time Cell Analysis on Estrogen Receptor Agonism for Proliferation (AID 2282667; active means hit-call score of the fitted dose curve at least 0.9, where 1 is the maximum); details: T47D proliferation, impedance (xCELLigence), 80 h
Method in brief: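 Estrogen-driven proliferation is captured as electrode impedance in T47D cells 80 h after compound addition. Test articles ran at 8 concentrations, 1:4 dilutions from 100 uM final, in two replicate plates.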

[2] = APR_HepG2_CellCycleArrest_24hr: Apredica 24-hour HepG2 Assay for Cell Cycle Arrest (AID 2282905); details: imaging, actives raise or lower the signal;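 further: cell cycle arrest scored as ratio of 2N to 4N nuclear DNA content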
Method in brief: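 Compounds at 0.39–200 uM (0.5% DMSO) for 24 h, then fixed and Hoechst 33342 stained. Cell-cycle analysis of nuclear DNA content by high-content imaging, fitted bidirectionally versus DMSO.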

[3] = APR_HepG2_NuclearSize_24hr: Apredica 24-hour HepG2 Assay for Nuclear Size (AID 2282907); details: high-content imaging, actives raise or lower the signal
Method in brief: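 HepG2 cells exposed 24 h to compounds at 0.39–200 uM (0.5% DMSO), fixed, Hoechst 33342 stained and imaged at 20x; nuclear diameter measured by automated image analysis, fitted bidirectionally against DMSO controls.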

[4] = APR_HepG2_CellLoss_24hr: Apredica 24-hour HepG2 Assay for Cell Loss (AID 2282908); details: high-content imaging;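 on AC50: fit in both directions so a hit may be cell loss or gain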
Method in brief: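 HepG2 cells exposed 24 hr to 0.39–200 uM compound in duplicate at 0.5% v/v final DMSO. Cells fixed in 3.7% formaldehyde and Hoechst 33342-stained. Cell number came from nuclear imaging at 20x. Bidirectional fit versus DMSO.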

[5] = APR_HepG2_MicrotubuleCSK_24hr: Apredica 24-hour HepG2 Assay for Microtubule CSK Stabilty (AID 2282909); details: HepG2 microtubule cytoskeleton imaging, actives raise or lower the signal
Method in brief: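 HepG2 cells were treated 24 hr with compound at 0.39–200 uM in duplicate (0.5% DMSO final), then fixed and permeabilized. Alpha-tubulin immunofluorescence was imaged by high-content microscopy, with bidirectional fitting against DMSO and taxol as positive control.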

[6] = APR_HepG2_MitoticArrest_24hr: Apredica 24-hour HepG2 Assay for Mitotic Arrest (AID 2282910); details: high-content imaging, actives raise or lower the signal
Method in brief: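 HepG2 cells, 24 h exposure at 0.39-200 uM (10 concentrations, duplicate, 0.5% DMSO). Fixed, stained for phospho-histone H3 with Hoechst; imaged by high-content microscopy, bidirectional fit versus DMSO.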

[7] = APR_HepG2_MitoMembPot_24hr: Apredica 24-hour HepG2 Assay for Mitochondrial Membrane Potential (AID 2282911); details: imaging, actives raise or lower the signal
Method in brief: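 Mitochondrial dye uptake (MitoTracker Red CMXRos, 250 nM, 30 min pre-fixation) in HepG2 after 24 hr compound exposure, 0.39–200 uM; ArrayScan images at 20x, activity fitted in both directions relative to DMSO.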

[8] = APR_HepG2_MitoMass_24hr: Apredica 24-hour HepG2 Assay for Mitochondrial Mass (AID 2282912); details: high-content imaging, actives raise or lower the signal
Method in brief: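 HepG2 cells exposed 24 hr to 0.39–200 uM compound, 0.5% v/v DMSO, in duplicate. Stained before fixation with 250 nM MitoTracker Red CMXRos for 30 min, then imaged at 20x with Hoechst nuclei. Fitted in both directions against DMSO.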

[9] = APR_HepG2_p53Act_24hr: Apredica 24-hour HepG2 Assay for p53 Activation (AID 2282913); details: high-content imaging, actives raise or lower the signal;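 further: p53 protein immunofluorescence averaged per cell in HepG2 with Hoechst nuclei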
Method in brief: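 Following 24 hr dosing of HepG2 at 0.39–200 uM, the cells undergo formaldehyde fixation, Triton permeabilization and multiplexed antibody labeling that includes p53 (Cy5). Signal from the imaging is referenced to DMSO solvent controls.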

[10] = APR_HepG2_CellCycleArrest_72hr: Apredica 72-hour HepG2 Assay for Cell Cycle Arrest (AID 2282914); details: high-content imaging, actives raise or lower the signal
Method in brief: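 Using multiplexed high-content imaging, HepG2 nuclei stained with Hoechst 33342 (2 ug/mL) were analysed for DNA content after fixation and permeabilization. Treatment lasted 72 hr across 0.39–200 uM in duplicate with final DMSO 0.5% v/v; DMSO served as negative control.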

[11] = APR_HepG2_CellLoss_72hr: Apredica 72-hour HepG2 Assay for Cell Loss (AID 2282915); details: high-content imaging
Method in brief: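 HepG2 cells exposed 72 h to compound at 0.39–200 uM (10 concentrations, duplicate) in 0.5% DMSO. Fixed with 3.7% formaldehyde and Hoechst 33342-stained. Imaged at 20x; nuclear count gives cell number, fitted bidirectionally versus DMSO.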

[12] = APR_HepG2_P-H2AX_72hr: Apredica 72-hour HepG2 Assay for H2AX Phosphorylation (AID 2282916); details: imaging, actives raise or lower the signal;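 further: phospho-histone H2A.x immunostain intensity per cell marking DNA damage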
Method in brief: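 HepG2 cells treated 72 h at 0.39–200 uM, 0.5% DMSO final, duplicates. Formaldehyde-fixed, Triton-permeabilised, immunostained for phospho-H2A.x with Hoechst; fluorescence imaged at 20x, bidirectional fit versus DMSO.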

[13] = APR_HepG2_P-H2AX_24hr: Apredica 24-hour HepG2 Assay for H2AX Phosphorylation (AID 2282920); details: high-content imaging, actives raise or lower the signal
Method in brief: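 Human HepG2 liver cells, treated 24 hr with test chemicals (0.39–200 uM, final DMSO 0.5% v/v), are fixed and co-stained for phospho-H2A.x and c-Jun with Hoechst. Imaged intensity is fitted in both directions against DMSO controls.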

[14] = APR_HepG2_StressKinase_24hr: Apredica 24-hour HepG2 Assay for Stress Kinase (AID 2282922); details: HepG2 stress kinase (phospho-c-Jun) imaging, actives raise or lower the signal
Method in brief: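 HepG2 cells exposed 24 h to 0.39–200 uM compound in duplicate (0.5% v/v DMSO final). Cells fixed in 3.7% formaldehyde, permeabilized and immunostained for phospho-c-Jun; read by high-content fluorescence imaging, fitted bidirectionally against DMSO.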

[15] = APR_HepG2_p53Act_72hr: Apredica 72-hour HepG2 Assay for p53 Activation (AID 2282923); details: high-content imaging, actives raise or lower the signal;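 further: average cellular p53 protein immunofluorescence intensity in HepG2 cells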
Method in brief: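 HepG2 cells exposed 72 h to 0.39–200 uM in 0.5% DMSO, duplicates. Fixed, permeabilized cells immunostained for p53 (Cy5) with Hoechst; imaged at 20x, fluorescence analyzed bidirectionally against DMSO.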

[16] = APR_HepG2_MitoMembPot_72hr: Apredica 72-hour HepG2 Assay for Mitochondrial Membrane Potential (AID 2282917); details: imaging, actives raise or lower the signal
Method in brief: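 HepG2 cells dosed 72 hr with compound at 0.39–200 uM in duplicate, 0.5% v/v DMSO final. Mitochondria stained with 250 nM MitoTracker Red CMXRos for 30 min before formaldehyde fixation, imaged by high-content fluorescence; bidirectional fit versus DMSO.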

[17] = APR_HepG2_MitoticArrest_72hr: Apredica 72-hour HepG2 Assay for Mitotic Arrest (AID 2282918); details: high-content imaging, actives raise or lower the signal
Method in brief: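 Using high-content imaging of fixed HepG2 cells, phospho-histone H3 signal was measured following a 72 hr incubation with ten-point compound dilutions up to 200 uM. DMSO served as the negative control and baseline for bidirectional curve fitting.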

[18] = APR_HepG2_MicrotubuleCSK_72hr: Apredica 72-hour HepG2 Assay for Microtubule CSK Stabilty (AID 2282919); details: HepG2 microtubule cytoskeleton, high-content imaging, actives raise or lower the signal
Method in brief: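 HepG2 cells were exposed 72 hr to compound at 0.39–200 uM in duplicate (0.5% DMSO final), then fixed and permeabilized. Alpha-tubulin immunofluorescence was imaged by high-content microscopy, with bidirectional fitting against DMSO and taxol as positive control.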

[19] = APR_HepG2_MitoMass_72hr: Apredica 72-hour HepG2 Assay for Mitochondrial Mass (AID 2282924); details: high-content imaging, actives raise or lower the signal;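 further: MitoTracker Red CMXRos stain intensity per cell imaged as mitochondrial mass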
Method in brief: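 HepG2 cells dosed 72 hr at 0.39–200 uM (0.5% DMSO), in duplicate. MitoTracker Red CMXRos 250 nM loaded 30 min before formaldehyde fixation; high-content fluorescence imaging, bidirectional fit versus DMSO.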

[20] = APR_HepG2_StressKinase_72hr: Apredica 72-hour HepG2 Assay for Stress Kinase (AID 2282921); details: HepG2 stress kinase (phospho-c-Jun) imaging, actives raise or lower the signal
Method in brief: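 HepG2 cells treated 72 hr with 0.39–200 uM compound, 0.5% v/v DMSO, duplicate wells. After formaldehyde fixation and Triton permeabilization, stained with anti-phospho-c-Jun (1:500) and Cy3 secondary, imaged at 20x. Fitted in both directions against DMSO.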

Measured: AC50

NNC(=O)c1ccncc1
inactive: [1] | [2] | [3] | [4] | [5] | [6] | [7] | [8] | [9] | [10] | [11] | [12] | [13] | [14] | [15]

CCCCCCCCN(C)C
inactive: [1] | [2] | [3] | [4] | [5] | [6] | [7] | [8] | [9] | [10] | [11] | [12] | [16] | [17] | [18] | [13] | [14] | [15] | [19]

O=C(O)[C@H](O)[C@@H](O)C(=O)O
inactive: [1] | [2] | [3] | [4] | [5] | [6] | [7] | [8] | [10] | [11] | [12] | [16] | [17] | [18] | [13] | [20] | [14] | [19]

O=C(NO)C1(NS(=O)(=O)c2ccc(Oc3ccc(F)cc3)cc2)CCOCC1
inactive: [1] | [2] | [3] | [4] | [5] | [6] | [7] | [8] | [10] | [16] | [17] | [18] | [13] | [20] | [14] | [19]
active: [11] 65.4 µM | [12] 100 µM

CCn1nc(C)c2c1C(=O)NCC(c1ccc(O)cc1)=N2
inactive: [1] | [2] | [3] | [4] | [5] | [6] | [7] | [8] | [9] | [10] | [11] | [12] | [16] | [17] | [18] | [13] | [14] | [15] | [19]

CC1(C)C(=O)N(Cl)C(=O)N1Cl
inactive: [1] | [2] | [3] | [4] | [5] | [6] | [7] | [8] | [9] | [10] | [11] | [12] | [13] | [14] | [15]

O=C(O)c1cccc(C[C@@H]2COc3ccc(OCc4nc5cc(F)ccc5s4)cc3[C@@H]2O)c1
inactive: [1] | [3] | [5] | [7] | [16] | [18]
active: [2] 50.1 µM | [4] 53.9 µM | [6] 93.5 µM | [8] 156 µM | [9] 97.2 µM | [10] 64 µM | [11] 63.7 µM | [12] 97.3 µM | [17] 102 µM | [13] 105 µM | [14] 110 µM | [15] 73.1 µM | [19] 178 µM
